As usually defined, the inhibition is the relative decrease from the control value, in per cent.

The target of experiment [1] is Protein kinase C gamma type (Homo sapiens) (UniProt P05129). The settings on record: at 1 µM.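 Note: each value is an averaged percent inhibition of the enzyme.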
Experiment [2] deals with T1, Protein kinase C iota type (Homo sapiens) (UniProt P41743).
T1 sequence (whole entry): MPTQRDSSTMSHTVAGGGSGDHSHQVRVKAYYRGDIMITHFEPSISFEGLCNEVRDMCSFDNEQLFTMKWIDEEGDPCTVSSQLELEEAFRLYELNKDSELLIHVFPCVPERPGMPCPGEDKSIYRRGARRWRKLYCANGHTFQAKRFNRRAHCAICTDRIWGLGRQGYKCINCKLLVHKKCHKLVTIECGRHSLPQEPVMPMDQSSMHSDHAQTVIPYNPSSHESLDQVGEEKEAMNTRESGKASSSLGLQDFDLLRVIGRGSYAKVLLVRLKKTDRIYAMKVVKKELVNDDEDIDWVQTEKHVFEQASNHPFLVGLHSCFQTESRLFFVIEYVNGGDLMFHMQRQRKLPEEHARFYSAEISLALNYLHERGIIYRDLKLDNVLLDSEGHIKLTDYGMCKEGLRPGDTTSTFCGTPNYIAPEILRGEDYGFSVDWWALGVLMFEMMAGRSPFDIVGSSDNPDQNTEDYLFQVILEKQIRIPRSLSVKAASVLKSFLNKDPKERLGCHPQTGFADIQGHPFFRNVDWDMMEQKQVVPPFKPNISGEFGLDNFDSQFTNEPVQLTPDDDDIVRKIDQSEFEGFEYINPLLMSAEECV
The settings on record: at 0.1 µM.

Experiment [3] has as its target T1, Protein kinase C iota type (Homo sapiens). The following applies: at 1 µM.
Experiment [4] addresses Protein kinase C theta type (Homo sapiens) (UniProt Q04759). The settings on record: at 0.1 µM.
The target is the same in experiment [5]. The settings on record: at 1 µM.
Experiment [6] deals with Protein kinase C beta type (Homo sapiens) (UniProt P05771). The settings on record: at 0.1 µM.
For experiment [7] the target is unchanged. The settings on record: at 1 µM.
In experiment [8] the target is T2, Serine/threonine-protein kinase D1 (Homo sapiens) (UniProt Q15139).
T2 sequence (whole entry): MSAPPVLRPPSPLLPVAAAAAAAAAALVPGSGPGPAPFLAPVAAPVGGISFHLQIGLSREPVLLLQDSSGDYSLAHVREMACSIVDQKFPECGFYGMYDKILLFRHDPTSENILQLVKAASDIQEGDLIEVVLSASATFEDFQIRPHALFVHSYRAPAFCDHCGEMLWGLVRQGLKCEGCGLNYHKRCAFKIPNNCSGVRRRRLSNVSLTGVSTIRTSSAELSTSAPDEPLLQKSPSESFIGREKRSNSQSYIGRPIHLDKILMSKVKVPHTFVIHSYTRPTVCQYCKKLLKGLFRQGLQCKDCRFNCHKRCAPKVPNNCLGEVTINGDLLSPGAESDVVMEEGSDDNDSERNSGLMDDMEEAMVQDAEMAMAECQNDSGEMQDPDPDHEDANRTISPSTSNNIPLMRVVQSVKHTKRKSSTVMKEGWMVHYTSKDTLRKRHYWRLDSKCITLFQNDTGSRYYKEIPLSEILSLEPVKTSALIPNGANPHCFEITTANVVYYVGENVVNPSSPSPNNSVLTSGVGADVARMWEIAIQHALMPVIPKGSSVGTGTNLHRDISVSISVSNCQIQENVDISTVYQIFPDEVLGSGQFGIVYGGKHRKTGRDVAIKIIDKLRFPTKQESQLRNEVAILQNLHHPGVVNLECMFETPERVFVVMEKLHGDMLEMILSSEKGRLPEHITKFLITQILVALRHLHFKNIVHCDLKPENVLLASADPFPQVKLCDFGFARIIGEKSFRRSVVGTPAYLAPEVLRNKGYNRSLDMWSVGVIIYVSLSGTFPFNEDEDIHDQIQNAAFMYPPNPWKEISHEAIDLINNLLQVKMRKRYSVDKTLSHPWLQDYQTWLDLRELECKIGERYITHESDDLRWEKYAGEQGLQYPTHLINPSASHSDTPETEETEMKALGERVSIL
The settings on record: at 0.1 µM.

The target in experiment [9] is T2, Serine/threonine-protein kinase D1 (Homo sapiens). The settings on record: at 1 µM.
Experiment [10] deals with T3, Serine/threonine-protein kinase D2 (Homo sapiens) (UniProt Q9BZL6).
T3 sequence (whole entry): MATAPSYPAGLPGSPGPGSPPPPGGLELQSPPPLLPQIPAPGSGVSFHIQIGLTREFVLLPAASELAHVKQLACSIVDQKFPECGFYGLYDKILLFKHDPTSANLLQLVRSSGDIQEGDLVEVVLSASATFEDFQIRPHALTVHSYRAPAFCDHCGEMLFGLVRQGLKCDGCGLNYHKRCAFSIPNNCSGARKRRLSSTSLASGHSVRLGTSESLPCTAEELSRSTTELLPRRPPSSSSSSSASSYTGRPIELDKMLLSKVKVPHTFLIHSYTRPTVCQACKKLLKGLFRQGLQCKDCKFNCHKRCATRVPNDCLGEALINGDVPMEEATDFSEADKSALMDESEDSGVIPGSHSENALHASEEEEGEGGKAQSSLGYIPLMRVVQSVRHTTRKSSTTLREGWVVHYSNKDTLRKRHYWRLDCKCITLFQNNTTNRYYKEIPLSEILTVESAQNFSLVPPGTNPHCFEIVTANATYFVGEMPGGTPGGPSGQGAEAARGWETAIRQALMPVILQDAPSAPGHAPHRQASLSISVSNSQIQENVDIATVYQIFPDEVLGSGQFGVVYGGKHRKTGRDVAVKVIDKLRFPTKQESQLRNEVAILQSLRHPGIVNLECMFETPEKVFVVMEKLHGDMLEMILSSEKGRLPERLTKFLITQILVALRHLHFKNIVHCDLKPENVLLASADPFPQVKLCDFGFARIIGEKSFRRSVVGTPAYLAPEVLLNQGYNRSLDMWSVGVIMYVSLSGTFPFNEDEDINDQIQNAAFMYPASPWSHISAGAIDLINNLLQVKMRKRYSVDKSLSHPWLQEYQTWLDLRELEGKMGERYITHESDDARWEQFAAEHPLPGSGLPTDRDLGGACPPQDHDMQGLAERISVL
The settings on record: at 0.1 µM.

Experiment [11] concerns the target T3, Serine/threonine-protein kinase D2 (Homo sapiens). The following applies: at 1 µM.
Experiment [12] deals with T4, Serine/threonine-protein kinase D3 (Homo sapiens) (UniProt O94806).
T4 sequence (whole entry): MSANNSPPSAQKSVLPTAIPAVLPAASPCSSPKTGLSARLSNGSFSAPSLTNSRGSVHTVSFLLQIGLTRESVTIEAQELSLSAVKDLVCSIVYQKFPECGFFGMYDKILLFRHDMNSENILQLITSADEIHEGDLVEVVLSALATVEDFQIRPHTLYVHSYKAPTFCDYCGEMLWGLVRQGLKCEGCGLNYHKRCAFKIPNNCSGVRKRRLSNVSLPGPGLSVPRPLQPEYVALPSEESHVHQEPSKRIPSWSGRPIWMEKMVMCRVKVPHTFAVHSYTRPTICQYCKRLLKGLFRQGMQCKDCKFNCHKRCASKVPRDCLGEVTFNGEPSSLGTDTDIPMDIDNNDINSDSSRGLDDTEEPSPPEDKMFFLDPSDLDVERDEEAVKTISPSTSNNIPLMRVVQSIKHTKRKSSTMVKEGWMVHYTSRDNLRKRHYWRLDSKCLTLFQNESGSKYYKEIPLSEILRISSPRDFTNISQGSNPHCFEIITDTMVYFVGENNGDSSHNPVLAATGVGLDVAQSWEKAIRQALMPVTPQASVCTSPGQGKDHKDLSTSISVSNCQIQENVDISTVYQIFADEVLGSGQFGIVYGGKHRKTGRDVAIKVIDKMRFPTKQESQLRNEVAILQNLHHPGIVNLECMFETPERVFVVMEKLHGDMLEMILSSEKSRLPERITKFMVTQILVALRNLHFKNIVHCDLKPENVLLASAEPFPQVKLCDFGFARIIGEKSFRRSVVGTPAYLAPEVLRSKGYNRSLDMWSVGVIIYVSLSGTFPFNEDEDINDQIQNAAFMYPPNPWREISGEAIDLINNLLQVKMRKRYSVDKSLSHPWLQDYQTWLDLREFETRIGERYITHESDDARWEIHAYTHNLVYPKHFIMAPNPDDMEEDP
The following applies: at 0.1 µM.

Experiment [13] concerns the target T4, Serine/threonine-protein kinase D3 (Homo sapiens). The settings on record: at 1 µM.
The target of experiment [14] is T5, cGMP-dependent protein kinase 1 (Homo sapiens) (UniProt Q13976).
T5 sequence (whole entry): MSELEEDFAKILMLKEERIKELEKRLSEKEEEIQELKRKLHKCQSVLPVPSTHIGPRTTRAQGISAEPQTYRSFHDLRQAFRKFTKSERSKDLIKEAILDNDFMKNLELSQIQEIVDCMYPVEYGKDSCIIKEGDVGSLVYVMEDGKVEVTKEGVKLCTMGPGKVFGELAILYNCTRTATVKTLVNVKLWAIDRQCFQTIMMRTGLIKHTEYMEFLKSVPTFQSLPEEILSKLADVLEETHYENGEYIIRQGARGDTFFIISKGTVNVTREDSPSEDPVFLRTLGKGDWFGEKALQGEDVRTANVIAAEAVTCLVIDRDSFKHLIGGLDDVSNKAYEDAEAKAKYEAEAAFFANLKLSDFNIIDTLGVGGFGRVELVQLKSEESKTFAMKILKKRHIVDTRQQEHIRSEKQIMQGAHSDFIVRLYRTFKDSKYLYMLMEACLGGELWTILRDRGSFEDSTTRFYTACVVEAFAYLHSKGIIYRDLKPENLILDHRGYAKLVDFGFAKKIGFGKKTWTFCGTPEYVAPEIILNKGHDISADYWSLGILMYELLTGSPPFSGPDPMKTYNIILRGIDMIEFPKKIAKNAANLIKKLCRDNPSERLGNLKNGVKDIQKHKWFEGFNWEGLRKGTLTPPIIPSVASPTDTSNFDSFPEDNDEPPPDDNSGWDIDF
The following applies: at 0.1 µM.

For experiment [15], the target named is T5, cGMP-dependent protein kinase 1 (Homo sapiens). The following applies: at 1 µM.
Experiment [16] deals with T6, cGMP-dependent protein kinase 2 (Homo sapiens) (UniProt Q13237).
T6 sequence (whole entry): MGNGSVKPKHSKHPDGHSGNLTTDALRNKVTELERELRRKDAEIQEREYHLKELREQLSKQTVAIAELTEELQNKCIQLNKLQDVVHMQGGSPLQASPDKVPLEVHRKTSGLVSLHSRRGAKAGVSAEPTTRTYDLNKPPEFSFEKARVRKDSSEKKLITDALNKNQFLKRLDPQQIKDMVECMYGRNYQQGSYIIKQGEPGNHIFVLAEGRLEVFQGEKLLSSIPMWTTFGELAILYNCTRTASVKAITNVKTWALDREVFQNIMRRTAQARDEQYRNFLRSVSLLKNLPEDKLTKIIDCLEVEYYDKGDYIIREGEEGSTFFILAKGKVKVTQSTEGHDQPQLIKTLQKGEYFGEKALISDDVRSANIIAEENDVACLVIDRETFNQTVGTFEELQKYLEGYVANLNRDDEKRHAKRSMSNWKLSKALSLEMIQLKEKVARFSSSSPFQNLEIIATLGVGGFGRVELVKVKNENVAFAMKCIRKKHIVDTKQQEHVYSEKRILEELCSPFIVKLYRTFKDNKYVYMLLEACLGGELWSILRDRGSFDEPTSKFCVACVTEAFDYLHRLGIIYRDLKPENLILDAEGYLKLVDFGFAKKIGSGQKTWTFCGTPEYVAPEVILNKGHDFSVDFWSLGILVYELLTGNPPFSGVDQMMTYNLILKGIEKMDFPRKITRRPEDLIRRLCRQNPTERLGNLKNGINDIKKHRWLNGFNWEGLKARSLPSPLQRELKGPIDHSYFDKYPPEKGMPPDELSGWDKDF
The settings on record: at 0.1 µM.

Experiment [17] concerns the target T6, cGMP-dependent protein kinase 2 (Homo sapiens). The settings on record: at 1 µM.
In experiment [18] the target is T7, cAMP-dependent protein kinase catalytic subunit PRKX (Homo sapiens) (UniProt P51817).
T7 sequence (whole entry): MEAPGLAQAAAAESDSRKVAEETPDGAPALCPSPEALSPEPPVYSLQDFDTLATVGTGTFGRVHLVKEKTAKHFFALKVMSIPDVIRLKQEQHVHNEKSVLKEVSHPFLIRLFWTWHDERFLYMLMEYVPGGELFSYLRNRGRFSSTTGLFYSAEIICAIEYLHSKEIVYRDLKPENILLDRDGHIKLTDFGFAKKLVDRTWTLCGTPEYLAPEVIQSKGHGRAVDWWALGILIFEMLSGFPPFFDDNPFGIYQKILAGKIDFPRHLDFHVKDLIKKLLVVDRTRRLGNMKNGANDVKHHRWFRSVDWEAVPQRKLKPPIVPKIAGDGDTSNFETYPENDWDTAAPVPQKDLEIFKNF
The following applies: at 0.1 µM.

The target in experiment [19] is T7, cAMP-dependent protein kinase catalytic subunit PRKX (Homo sapiens). The settings on record: at 1 µM.
In experiment [20] the target is Rho-associated protein kinase 1 (Homo sapiens) (UniProt Q13464). The settings on record: at 0.1 µM.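 Note: values are mean percent inhibition of ROCK1.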

The structures appear in SMILES notation.

Protein kinase C beta type (Homo sapiens), sequence (P05771 2-671 limits assumed): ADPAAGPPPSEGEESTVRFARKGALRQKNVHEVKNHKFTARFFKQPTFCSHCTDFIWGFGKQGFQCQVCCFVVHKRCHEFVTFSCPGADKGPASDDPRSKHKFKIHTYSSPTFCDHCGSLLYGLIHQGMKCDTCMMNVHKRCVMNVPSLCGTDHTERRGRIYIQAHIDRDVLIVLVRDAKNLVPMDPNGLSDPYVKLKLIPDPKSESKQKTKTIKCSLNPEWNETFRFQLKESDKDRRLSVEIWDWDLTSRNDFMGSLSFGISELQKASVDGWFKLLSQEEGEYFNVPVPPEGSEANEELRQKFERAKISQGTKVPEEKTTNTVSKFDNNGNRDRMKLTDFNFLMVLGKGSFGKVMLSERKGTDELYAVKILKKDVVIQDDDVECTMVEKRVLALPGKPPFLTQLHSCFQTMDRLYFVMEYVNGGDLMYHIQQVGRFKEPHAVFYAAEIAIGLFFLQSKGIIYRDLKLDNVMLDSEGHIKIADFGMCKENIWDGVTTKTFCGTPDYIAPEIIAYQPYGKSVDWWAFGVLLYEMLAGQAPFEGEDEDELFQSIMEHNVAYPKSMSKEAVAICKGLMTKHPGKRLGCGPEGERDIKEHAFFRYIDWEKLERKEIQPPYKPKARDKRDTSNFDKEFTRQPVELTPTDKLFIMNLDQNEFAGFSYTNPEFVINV
Protein kinase C theta type (Homo sapiens), sequence (Q04759 whole entry, looked up): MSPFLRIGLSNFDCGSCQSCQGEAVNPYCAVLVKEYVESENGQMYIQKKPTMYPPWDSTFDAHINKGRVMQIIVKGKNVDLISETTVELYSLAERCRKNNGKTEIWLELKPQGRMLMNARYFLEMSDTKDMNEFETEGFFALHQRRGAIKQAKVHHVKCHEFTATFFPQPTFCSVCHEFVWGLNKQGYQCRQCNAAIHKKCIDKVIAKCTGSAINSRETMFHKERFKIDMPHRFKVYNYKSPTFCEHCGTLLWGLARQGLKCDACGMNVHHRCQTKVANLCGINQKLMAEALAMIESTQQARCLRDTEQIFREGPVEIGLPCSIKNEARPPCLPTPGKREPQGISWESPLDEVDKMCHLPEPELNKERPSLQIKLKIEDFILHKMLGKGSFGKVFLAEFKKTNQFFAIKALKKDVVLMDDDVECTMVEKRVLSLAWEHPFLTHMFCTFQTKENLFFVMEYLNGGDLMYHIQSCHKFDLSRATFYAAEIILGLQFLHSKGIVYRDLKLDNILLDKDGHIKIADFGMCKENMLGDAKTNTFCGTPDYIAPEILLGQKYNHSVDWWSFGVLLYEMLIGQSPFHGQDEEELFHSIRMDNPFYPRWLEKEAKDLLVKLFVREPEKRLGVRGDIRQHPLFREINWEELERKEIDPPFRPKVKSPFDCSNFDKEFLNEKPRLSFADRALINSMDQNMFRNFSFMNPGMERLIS
Rho-associated protein kinase 1 (Homo sapiens), sequence (Q13464 2-1354 limits assumed): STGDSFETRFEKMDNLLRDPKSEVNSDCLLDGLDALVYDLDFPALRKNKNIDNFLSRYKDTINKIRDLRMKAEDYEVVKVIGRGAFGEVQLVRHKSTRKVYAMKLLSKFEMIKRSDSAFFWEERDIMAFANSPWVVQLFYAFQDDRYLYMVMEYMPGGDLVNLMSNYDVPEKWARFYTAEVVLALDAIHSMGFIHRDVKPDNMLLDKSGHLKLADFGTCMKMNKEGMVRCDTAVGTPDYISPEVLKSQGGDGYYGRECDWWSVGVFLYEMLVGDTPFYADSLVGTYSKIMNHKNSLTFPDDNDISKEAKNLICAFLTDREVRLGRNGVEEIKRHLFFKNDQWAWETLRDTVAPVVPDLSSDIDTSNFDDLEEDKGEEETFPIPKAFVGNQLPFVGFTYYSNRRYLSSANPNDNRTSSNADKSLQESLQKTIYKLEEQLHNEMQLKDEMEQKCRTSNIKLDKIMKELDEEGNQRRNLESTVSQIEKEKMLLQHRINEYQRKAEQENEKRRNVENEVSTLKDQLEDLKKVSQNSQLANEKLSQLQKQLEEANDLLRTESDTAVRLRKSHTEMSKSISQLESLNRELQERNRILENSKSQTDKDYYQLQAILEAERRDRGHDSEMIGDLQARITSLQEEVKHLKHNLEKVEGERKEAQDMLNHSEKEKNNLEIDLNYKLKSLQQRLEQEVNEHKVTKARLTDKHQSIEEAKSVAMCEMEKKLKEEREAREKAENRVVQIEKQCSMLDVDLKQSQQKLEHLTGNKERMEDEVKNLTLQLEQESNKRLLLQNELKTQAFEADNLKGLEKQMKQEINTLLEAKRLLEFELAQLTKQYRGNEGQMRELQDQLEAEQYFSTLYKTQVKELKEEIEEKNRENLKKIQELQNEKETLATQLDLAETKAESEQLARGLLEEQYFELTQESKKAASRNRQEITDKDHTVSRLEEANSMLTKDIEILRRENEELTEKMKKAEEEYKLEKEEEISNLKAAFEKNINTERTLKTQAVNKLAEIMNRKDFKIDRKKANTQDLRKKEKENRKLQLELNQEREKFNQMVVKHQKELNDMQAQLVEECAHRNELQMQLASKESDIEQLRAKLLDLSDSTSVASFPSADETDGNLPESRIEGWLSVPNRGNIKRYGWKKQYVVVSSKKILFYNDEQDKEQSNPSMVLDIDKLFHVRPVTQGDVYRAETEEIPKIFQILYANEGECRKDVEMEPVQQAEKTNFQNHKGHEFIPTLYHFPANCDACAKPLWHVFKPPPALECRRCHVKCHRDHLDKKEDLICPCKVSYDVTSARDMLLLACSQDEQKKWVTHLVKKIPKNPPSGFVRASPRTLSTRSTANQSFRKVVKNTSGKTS

`CNC(=O)c1cncc(/C=C/c2ccccc2Cl)c1`: the inhibition in experiment [1] stood at 3.18%; in experiment [2], 1.77%; in [3], 0.56%; in experiment [4] it was 1.22%; in experiment [5] it was 3.14%; in [6], 2.46%. For the same molecule, the inhibition in experiment [7] was 1.4%; in [8] it was 1.19%; in experiment [9], -1.46%; in experiment [10] it was -1%; in [11], -1.08%; in experiment [12], 0.25%. Besides, the inhibition was -0.83% in experiment [13]; 1.15% in [14]; 2.29% in [15]; 2.05% in [16]; 2.68% in experiment [17]; 1.22% in [18]. Besides, the inhibition stood at 2.62% in experiment [19] and 0.5% in experiment [20].

For the molecule `CC(=O)Nc1cccc(C#Cc2cncnc2Nc2ccc(OCc3cccc(F)c3)c(Cl)c2)c1`, the inhibition was 3.97% in experiment [1]; 0.27% in experiment [2]; 2.04% in experiment [3]; 0.62% in experiment [4]; -0.6% in experiment [5]; 1.6% in [6]. The inhibition in [7] worked out at 0.79%; in [8], 1.8%; in experiment [9], 2.69%; in experiment [10] it was 1.88%; in experiment [11], 3.79%; in [12] it was 2.13%. The inhibition in experiment [13] was determined as 2.46%; in experiment [14] it was 3.13%; in experiment [15], 3.55%; in [16] it was 2.86%; in experiment [17] it was 1.98%; in [18], 1.66%. In addition, the inhibition in experiment [19] was 1.17%; in [20], 1.07%.
